# Source: PubChem BioAssay (NCI)
# Compounds without any hit were thinned out: in the full panel of roughly 83,000, 20% have a hit.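 In brief: 96-well plates, 48 h treatment, single concentration, percent growth endpoint.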 Unmarked numbers belong to inactive results. Calls of active or inactive are those of the source. How the source made its calls: active means growth percent below 10; inactive means the rest.
# What was measured:
# Experiment in all cases: NCI-60 one-dose screen, 48 h (100 = growth as untreated, 0 = no growth, -100 = all killed)
# Settings in all cases: 10 µM
# DU-145 prostate = test system: DU-145 prostate
# K-562 leukemia = test system: K-562 leukemia
# MALME-3M melanoma = test system: MALME-3M melanoma
# MDA-MB-231 breast = test system: MDA-MB-231 breast
# RXF 393 renal = test system: RXF 393 renal
# SF-268 CNS = test system: SF-268 CNS
# SF-295 CNS = test system: SF-295 CNS
# SF-539 CNS = test system: SF-539 CNS
# UACC-257 melanoma = test system: UACC-257 melanoma
# M14 melanoma = test system: M14 melanoma
# HCT-15 colon = test system: HCT-15 colon
# HT29 colon = test system: HT29 colon
# SNB-75 CNS = test system: SNB-75 CNS
# SNB-19 CNS = test system: SNB-19 CNS
# PC-3 prostate = test system: PC-3 prostate
# SK-MEL-5 melanoma = test system: SK-MEL-5 melanoma
# UACC-62 melanoma = test system: UACC-62 melanoma
# LOX IMVI melanoma = test system: LOX IMVI melanoma
# SK-MEL-28 melanoma = test system: SK-MEL-28 melanoma
# U251 CNS = test system: U251 CNS
Structure (SMILES),growth (DU-145 prostate),growth (K-562 leukemia),growth (MALME-3M melanoma),growth (MDA-MB-231 breast),growth (RXF 393 renal),growth (SF-268 CNS),growth (SF-295 CNS),growth (SF-539 CNS),growth (UACC-257 melanoma),growth (M14 melanoma),growth (HCT-15 colon),growth (HT29 colon),growth (SNB-75 CNS),growth (SNB-19 CNS),growth (PC-3 prostate),growth (SK-MEL-5 melanoma),growth (UACC-62 melanoma),growth (LOX IMVI melanoma),growth (SK-MEL-28 melanoma),growth (U251 CNS)
CN(C)CCC1(c2ccccc2)CCN(C)C1=O (stereo not given),107%,95.2%,94.8%,114%,96.1%,99.9%,104%,103%,104%,108%,102%,106%,95.8%,105%,99.7%,96.1%,105%,102%,103%,–
CC(C)(O)CCl,109%,106%,116%,99.8%,117%,111%,97.9%,99.8%,91.9%,108%,102%,–,110%,102%,102%,104%,102%,104%,110%,103%
O=c1oc2c(cc1-c1ccc(F)cc1)C(O)Oc1ccccc1-2 (stereo not given),98.1%,66.7%,58.4%,77.8%,93.9%,81.4%,84.2%,74.4%,84.1%,–,63.4%,66.8%,63.4%,95.9%,92.9%,34.8%,44.5%,77.8%,88.6%,67.4%
CCc1ccc(C2=NN(c3ccc(S(C)(=O)=O)cc3)C(=O)CC2)cc1,21.3%,10.4%,38.8%,55.5%,27.4%,42.8%,9.24% (active),15.1%,59.1%,5.99% (active),22.1%,11.5%,16.7%,51.5%,56.6%,10.7%,38%,35%,50.7%,–
COc1cc2c(cc1NC(=O)C(Cl)Cl)-c1ccc(NC(=O)C(Cl)Cl)cc1C2,-68.4% (active),20.7%,115%,-18% (active),-59.2% (active),-31.2% (active),-12.8% (active),-14.9% (active),-13.1% (active),69.8%,-7.21% (active),-35.3% (active),-29.6% (active),3.35% (active),18.8%,22.5%,-22.2% (active),67%,-54.7% (active),–
COc1ccc(/C=C2\CCCC3=C2N=C2SC(C)=CN2C3c2ccc(OC)cc2)cc1 (stereo not given),107%,96.1%,80%,101%,102%,116%,106%,111%,90.9%,98.8%,102%,104%,97.7%,100%,99.9%,92.3%,–,91.5%,96.2%,–
N=C1S/C(=C/c2ccc(-c3ccc4c(c3)C(=O)NC4=O)o2)C(=O)N1c1ccc(Br)cc1,27.8%,21.5%,18.3%,46.5%,-28.5% (active),39.3%,22.1%,87.8%,47.7%,36.7%,47.1%,21.9%,-3.31% (active),106%,-2.15% (active),65.5%,31.8%,–,-19.1% (active),–
COc1ccc(C(=O)c2ccccc2CN2C(=O)c3ccccc3C2=O)cc1,110%,96.5%,98.6%,109%,107%,102%,100%,108%,104%,104%,112%,99.7%,92%,99.6%,89.6%,100%,97.2%,94.3%,114%,–
CCOC(=O)C1C(C(=O)OCC)C2C(=O)C3C(C(=O)OCC)C(C(=O)OCC)C3C(=O)C12 (stereo not given),110%,94.2%,106%,110%,112%,101%,101%,105%,108%,110%,103%,105%,99.9%,96.4%,97.6%,100%,101%,96.6%,105%,–
O=C1/C=C/[C@@H](O)[C@@H]2C[C@@H](O)C[C@H]2/C=C/CCC[C@@H](C(F)(F)F)O1,119%,92%,65%,96.7%,42.7%,93.9%,97.2%,105%,51.8%,112%,100%,39.9%,60.7%,97.1%,92.9%,60.5%,–,71.3%,61.8%,–
CCOC(=O)CN(c1sc(C)c(C)c1C(=O)OCC)S(=O)(=O)c1ccc(C)cc1,92.1%,103%,106%,72.9%,92.1%,107%,103%,107%,98.8%,107%,99.3%,111%,91.7%,86.6%,74.5%,–,68.2%,87.4%,102%,–
COc1ccc(Cl)cc1Nc1nc(C(F)(F)F)ccc1C(=O)N/N=C/c1cc(OC)c(OC)c(OC)c1,38.4%,24.1%,-6.88% (active),-5.79% (active),-10.2% (active),8.43% (active),19.8%,17.1%,54.8%,–,23.7%,32%,32.6%,38.9%,6.2% (active),18.8%,-48% (active),-61.5% (active),30.2%,16.3%
O=c1cn[nH]c2ccc(Br)cc12,105%,95.7%,114%,116%,95.3%,99.9%,107%,95.6%,104%,101%,104%,95.7%,96.2%,106%,95.4%,100%,112%,97.2%,123%,–
COC(=O)c1cc2oc(/C=C3/SC(=S)N(N)C3=O)cc2n1Cc1ccccc1,32.7%,7.35% (active),-69.9% (active),6.49% (active),-19.1% (active),46.4%,68%,44.7%,49.6%,–,47%,63%,29.3%,84.5%,-3.5% (active),45.4%,50.6%,34.6%,-71.4% (active),45.3%
COc1ccc(-c2nn(-c3cccc(Cl)c3)cc2-c2cc(-c3ccccc3)nc(N)n2)cc1,95.1%,-3.82% (active),52.1%,35.1%,56.2%,65.7%,55%,89%,81.1%,52.6%,44.5%,19.5%,89.9%,75.2%,40%,73.3%,74.3%,-84.1% (active),83.8%,–
CCOC(=O)C1=CSC2=NC3=C(CCC/C3=C\c3ccc(Cl)cc3)C(c3ccc(Cl)cc3)N12 (stereo not given),92.7%,92.7%,103%,94.5%,78.8%,90.8%,104%,103%,85.7%,92.5%,91.9%,82.8%,86.4%,81.3%,101%,84.7%,82%,74.9%,99.5%,–
